Data from ChEMBL document CHEMBL1961873, “Compounds: GSK PKIS; Assays: Nanosyn kinase panel” (2012).
Where “and” joins values, the source holds several entries; their conditions need not be identical. Identical values can stand only once.

What was measured:
[1] = target: Mitogen-activated protein kinase 3 (Homo sapiens) (UniProt P27361); details: at 1 µM;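 also: values are mean percent inhibition of MAPK3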
[2] = target: SRSF protein kinase 3 (Homo sapiens) (UniProt Q9UPE1); details: at 0.1 µM
[3] = target: SRSF protein kinase 3 (Homo sapiens) (UniProt Q9UPE1); details: at 1 µM
[4] = target: Mitogen-activated protein kinase 14 (Homo sapiens) (UniProt Q16539); details: at 0.1 µM
Mitogen-activated protein kinase 14 (Homo sapiens), sequence (Q16539 whole entry): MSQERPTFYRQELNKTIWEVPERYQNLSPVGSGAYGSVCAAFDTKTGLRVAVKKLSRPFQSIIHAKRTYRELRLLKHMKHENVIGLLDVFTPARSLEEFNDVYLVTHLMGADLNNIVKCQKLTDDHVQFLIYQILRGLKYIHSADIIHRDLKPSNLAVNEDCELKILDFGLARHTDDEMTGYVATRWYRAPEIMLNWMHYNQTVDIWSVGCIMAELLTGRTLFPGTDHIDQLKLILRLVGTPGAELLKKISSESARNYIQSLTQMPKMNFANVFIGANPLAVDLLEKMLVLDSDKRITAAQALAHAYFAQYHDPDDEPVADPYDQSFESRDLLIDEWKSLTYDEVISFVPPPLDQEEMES

[5] = target: Mitogen-activated protein kinase 14 (Homo sapiens) (UniProt Q16539); details: at 1 µM
[6] = target: Mitogen-activated protein kinase 11 (Homo sapiens) (UniProt Q15759); details: at 0.1 µM
Mitogen-activated protein kinase 11 (Homo sapiens), sequence (Q15759 whole entry): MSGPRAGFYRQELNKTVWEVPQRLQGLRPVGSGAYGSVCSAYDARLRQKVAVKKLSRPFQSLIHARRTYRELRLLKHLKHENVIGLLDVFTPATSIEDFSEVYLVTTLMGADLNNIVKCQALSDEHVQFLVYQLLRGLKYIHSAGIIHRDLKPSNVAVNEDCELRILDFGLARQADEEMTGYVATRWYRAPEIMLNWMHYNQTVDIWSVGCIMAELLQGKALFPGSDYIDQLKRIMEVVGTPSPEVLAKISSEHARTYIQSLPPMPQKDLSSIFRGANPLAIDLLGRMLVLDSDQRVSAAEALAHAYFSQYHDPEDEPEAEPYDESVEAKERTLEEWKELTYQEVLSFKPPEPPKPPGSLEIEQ

[7] = target: Mitogen-activated protein kinase 11 (Homo sapiens) (UniProt Q15759); details: at 1 µM
[8] = target: T1, Mitogen-activated protein kinase 13 (Homo sapiens) (UniProt O15264); details: at 0.1 µM
T1 sequence (whole entry): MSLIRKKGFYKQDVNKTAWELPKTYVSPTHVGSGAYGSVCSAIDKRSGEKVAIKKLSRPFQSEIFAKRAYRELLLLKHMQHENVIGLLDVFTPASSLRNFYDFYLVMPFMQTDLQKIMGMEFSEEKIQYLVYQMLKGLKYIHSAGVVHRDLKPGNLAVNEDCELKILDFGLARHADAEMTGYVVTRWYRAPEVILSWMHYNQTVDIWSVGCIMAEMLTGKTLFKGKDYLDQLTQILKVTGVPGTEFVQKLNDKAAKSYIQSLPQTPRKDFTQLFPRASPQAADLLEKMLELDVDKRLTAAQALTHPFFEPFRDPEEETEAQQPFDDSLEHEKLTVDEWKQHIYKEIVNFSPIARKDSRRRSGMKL

[9] = target: T1, Mitogen-activated protein kinase 13 (Homo sapiens); details: at 1 µM
[10] = target: T2, Mitogen-activated protein kinase 12 (Homo sapiens) (UniProt P53778); details: at 0.1 µM
T2 sequence (whole entry): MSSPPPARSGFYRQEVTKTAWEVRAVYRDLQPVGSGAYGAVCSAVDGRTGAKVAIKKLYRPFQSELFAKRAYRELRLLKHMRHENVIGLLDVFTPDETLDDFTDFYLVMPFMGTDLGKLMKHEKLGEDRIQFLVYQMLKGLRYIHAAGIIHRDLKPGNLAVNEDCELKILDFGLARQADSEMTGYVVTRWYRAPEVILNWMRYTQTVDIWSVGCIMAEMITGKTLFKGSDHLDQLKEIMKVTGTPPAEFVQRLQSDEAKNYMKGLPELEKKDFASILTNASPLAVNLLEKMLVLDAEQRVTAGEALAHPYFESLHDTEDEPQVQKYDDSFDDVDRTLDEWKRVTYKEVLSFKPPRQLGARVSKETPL

Mitogen-activated protein kinase 3 (Homo sapiens), sequence (P27361 whole entry): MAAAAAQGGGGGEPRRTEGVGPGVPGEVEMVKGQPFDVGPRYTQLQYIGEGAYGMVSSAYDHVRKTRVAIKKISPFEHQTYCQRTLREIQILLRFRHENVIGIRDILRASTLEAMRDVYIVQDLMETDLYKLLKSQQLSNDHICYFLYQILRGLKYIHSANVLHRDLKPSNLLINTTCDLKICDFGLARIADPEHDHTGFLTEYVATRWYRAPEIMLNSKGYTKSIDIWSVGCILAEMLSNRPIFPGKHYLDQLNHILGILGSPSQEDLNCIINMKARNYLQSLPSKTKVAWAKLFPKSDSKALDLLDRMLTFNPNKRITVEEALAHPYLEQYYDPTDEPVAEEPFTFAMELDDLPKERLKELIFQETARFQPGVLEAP
SRSF protein kinase 3 (Homo sapiens), sequence (Q9UPE1 whole entry): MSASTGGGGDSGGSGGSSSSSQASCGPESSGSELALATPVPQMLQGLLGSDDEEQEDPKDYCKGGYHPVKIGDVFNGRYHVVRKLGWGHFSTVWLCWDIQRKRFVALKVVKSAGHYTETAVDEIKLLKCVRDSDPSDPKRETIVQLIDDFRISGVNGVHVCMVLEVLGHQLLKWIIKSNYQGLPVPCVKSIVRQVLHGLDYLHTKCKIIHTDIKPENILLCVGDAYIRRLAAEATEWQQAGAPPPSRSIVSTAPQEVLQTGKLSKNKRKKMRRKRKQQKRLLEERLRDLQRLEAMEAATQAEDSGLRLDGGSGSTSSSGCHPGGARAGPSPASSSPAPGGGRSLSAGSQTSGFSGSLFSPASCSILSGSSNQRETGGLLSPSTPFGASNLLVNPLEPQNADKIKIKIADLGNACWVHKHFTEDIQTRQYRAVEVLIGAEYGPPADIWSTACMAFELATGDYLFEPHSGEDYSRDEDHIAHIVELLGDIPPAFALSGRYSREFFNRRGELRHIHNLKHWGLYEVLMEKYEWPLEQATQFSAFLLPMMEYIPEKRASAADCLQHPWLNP

Compound	inhibition [1]	inhibition [2]	inhibition [3]	inhibition [4]	inhibition [5]	inhibition [6]	inhibition [7]	inhibition [8]	inhibition [9]	inhibition [10]
Cc1ccc(-c2cc3c(NC(=O)C4CC4)ncnc3o2)cc1	1.29%	0.82%	0.53%	3.56%	6.38%	1.17%	7.45%	5.13%	4.2%	1.34%
COc1c(C(N)=O)cc(-c2ccc(Cl)cc2)cc1-c1ccc(S(N)(=O)=O)cc1	5.76%	2.9%	0.68%	8.26%	10.3%	4.78%	4.22%	4.33%	6.61%	4.27%
CC1=C(C(=O)Nc2ccc3[nH]ncc3c2)C(c2ccc(F)cc2)N=C(c2ccc(C(F)(F)F)nc2)N1 (stereo not drawn)	-0.07%	0.36%	0.93%	6.91%	7.75%	0.24%	2.12%	2.38%	2.31%	0.91%
COc1ccc2ncn(-c3cc(O[C@H](C)c4ccccc4C(F)(F)F)c(C(N)=O)s3)c2c1	0.26%	-1.14%	-0.79%	-5.71%	0.3%	-0.35%	0.3%	-0.27%	-1.08%	0.21%
CCCNc1cccc(-n2ncc3c(N/N=C/c4ccncc4)ncnc32)c1	3.62%	-0.81%	0.97%	1.81%	7.62%	4.76%	25.5%	0.94%	3.1%	0.51%
CN(C)CCNC(=O)Nc1ccc(N(C)c2ccnc(Nc3ccc(CS(C)(=O)=O)cc3)n2)cc1	1.29%	1.45%	-2.85%	2.66%	7.04%	2.16%	2.52%	1.99%	3.74%	-0.76%
COc1cc(N2CCN(C(C)C)CC2)ccc1Nc1nc(Nc2cccc3ncccc23)c2cc[nH]c2n1	0.21%	-0.27%	1.83%	1.44%	2.03%	-0.29%	0.54%	-1.75%	-2.15%	-0.18%
N#Cc1cccc(Nc2ncc(-c3ccccc3)o2)c1	4.14%	-0.78%	0.7%	2.24%	3.69%	1.51%	5.93%	-0.16%	2.33%	3.74%
O=C(O[C@H]1CN[C@H](C#Cc2cc3ncnc(Nc4ccc5c(ccn5Cc5cc(F)ccc5F)c4)c3s2)C1)N1CCOCC1	2.72%	-1.71%	-2.33%	5.28%	8.23%	3.16%	5.47%	2.39%	5.7%	3.21%
COc1cc(Nc2ncc(-c3ccccc3)o2)cc(OC)c1	5.68%	-1.19%	1.14%	6.3%	5.68%	2.87%	5.59%	5.24%	4.13%	3.61%
Cn1c(-c2nonc2N)nc2cnccc21	3.9%	-1.11%	-2.32%	3.4%	6.34%	3.09%	0.59%	2.23%	2.42%	2.62%
CNC(=O)c1ncccc1Nc1nc(Nc2cc3c(cc2OC)CCCN3C(=O)CN(C)C)nc2[nH]ccc12	1.38%	0.37%	0.84%	4.75%	8.76%	4.41%	4.4%	8.55%	5.64%	1.94%
COc1cc2c(cc1Nc1nc(Nc3cccc(F)c3C(N)=O)c3cc[nH]c3n1)N(C(=O)CN1CCN(C(C)C)CC1)CC2	3.92%	4.88%	0.53%	5.02%	6.81%	2.96%	3.23%	0.14%	2.89%	1.49%
Cc1c2ccc(N(C)c3ccnc(Nc4cccc(S(N)(=O)=O)c4)n3)cc2nn1C	4.37%	-0.02%	-0.13%	2.68%	17.1%	7.06%	16%	5.49%	5.64%	5.17%
NC(=O)c1ccc2c(-c3ccnc(NCCCO)n3)c(-c3ccc(F)cc3)nn2c1	8.87%	1.36%	1.23%	74.9%	86.4%	49.5%	68.7%	1.5%	6.27%	2.09%
COc1cc(N2CCN(C(C)C)CC2)ccc1Nc1nc(Nc2cccc(F)c2C(=O)O)c2cc[nH]c2n1	5.94%	-1.11%	3.96%	6.33%	9.12%	3.15%	5.38%	4.97%	4.09%	0.95%

Compound	inhibition [1]	inhibition [2]	inhibition [3]	inhibition [4]	inhibition [5]	inhibition [6]	inhibition [7]	inhibition [8]	inhibition [9]	inhibition [10]
CS(=O)(=O)CCNCc1ccoc1-c1ccc2ncnc(Nc3ccc(OCc4ccccc4)cc3)c2c1	1.25%	-1.87%	-1.49%	2.69%	0.9%	2.25%	1.9%	0.46%	-0.76%	0.71%
O=C(Nc1n[nH]c2nnc(-c3cccnc3)cc12)C1CC1	0.8%	-0.02%	-4.68%	-0.2%	-1.37%	0.57%	2.39%	-0.07%	5.16%	0.25%
CNC(=O)c1cncc(/C=C/c2ccccc2C)c1	4.66%	-0.87%	3.21%	3.76%	6.09%	4.82%	7.21%	4.01%	3.77%	1.29%
CC(C)c1ccc(-c2cc(-c3c[nH]nc3-c3ccccn3)ccn2)cc1	-2.17%	-1.14%	0.11%	5.48%	15.8%	1.06%	8.12%	5.51%	0.87%	0.13%
Fc1ccc(Nc2nccc(-c3c(-c4ccc(C(F)(F)F)cc4)nn4ncccc34)n2)cc1F	-0.07%	0.64%	0.08%	1.53%	8.46%	1.28%	3.29%	-4.93%	4.25%	5.22%
c1ccc(-c2n[nH]cc2-c2ccnc(-c3ccc(OCCn4ccnc4)cc3)c2)nc1	1.75%	-3.24%	-1.72%	9.4%	36.8%	1.39%	9.38%	0.51%	0.99%	1.96%
O=C(O[C@H]1CN[C@H](C#Cc2cc3ncnc(Nc4ccc(OCc5cccc(F)c5)c(Cl)c4)c3s2)C1)N1CCOCC1	5.48%	-1.6%	-1.95%	3.55%	7.34%	5.95%	5.11%	1.84%	6.02%	3.76%
COc1ccc(-c2nn3ncccc3c2-c2ccnc(Nc3ccc(F)c(F)c3)n2)cc1	6.78%	-0.12%	3.15%	33%	81%	11.9%	50.9%	0.5%	3.31%	4.66%
Nc1nccc(-c2c(-c3ccc(F)cc3)ncn2C2CCNCC2)n1	1.29% and 5.05%	-1.41% and 0.32%	-1.34% and 0.18%	–	–	–	–	–	–	–
CCn1c(-c2nonc2N)nc2cncc(C(=O)NCCNC)c21	5.7%	-3.21%	-0.69%	7.83%	6.55%	4.08%	3.55%	5.75%	5.07%	3.86%
CCN1CCC(C(=O)Nc2n[nH]c3nnc(-c4cccc(F)c4F)cc23)CC1	-0.23%	-0.64%	-0.52%	-0.33%	-0.72%	0.08%	0.51%	-1.52%	-2.25%	-0.79%
CN1CCC(C(=O)Nc2n[nH]c3nc(-c4ccc(O)cc4)c(Br)cc23)CC1	6.59% and 1.2%	-1.97% and -1.1%	-0.76% and -0.97%	1.69% and 4.12%	13% and 10.5%	4.89% and 2.05%	17.5% and 8.93%	2.74% and 2.79%	13.7% and 11.6%	4.48% and 2.47%
COc1ccccc1-c1cc(/C=C2\C(=O)Nc3ncc(Br)cc32)cc(Br)c1O	2.3%	0.86%	-0.04%	2.73%	11.3%	5.59%	5.73%	0.15%	9.18%	2.49%
COC(=O)Nc1nc2cc(Oc3ccc(NC(=O)Nc4ccccc4)cc3)ccc2[nH]1	4.97%	-2.65%	1.09%	1.53%	6.62%	3.05%	8.13%	-0.27%	1.34%	3.43%
Nc1nonc1-c1nc2cnccc2n1C1CC1	4.99% and 3.59%	-0.3% and -0.76%	-1.03% and 0.65%	9.91% and 3.52%	9.15% and 7.62%	3.95% and 1.62%	6.89% and 0.76%	3.43% and 4.51%	6.86% and 5.08%	3.64% and 2.61%
